MITF primary = MITF inhibitors, primary screen, biochemical, AlphaScreen, human | Microphthalmia-associated transcription factor (Homo sapiens), O75030 | AlphaScreen MITF homodimerization, bead proximity signal | inhibition, % at 2.6 µM | 650,000 tested, 0.91% active; in the data active means inhibition above about 50%
FBW7 act = FBW7 E3 ligase activators, primary screen, biochemical, AlphaScreen, human | AlphaScreen FBW7–phospho-cyclin E peptide binding, activator screen | 650,000 tested, 0.13% active | normalized activity (activation), % at 26.1 µM | F-box/WD repeat-containing protein 7 (Homo sapiens), Q969H0 | AID 1259310, 2017; in the data active means normalized activity above about 1.9%;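 further: purified mutant Fbw7 with reduced substrate affinity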
TEAD-YAP inh = TEAD-YAP interaction inhibition, primary screen, TEAD-YAP interaction inhibitor project, luminescence, HEK-TIYL cells. 640,000 tested, 1.4% active. TEAD-Gal4/YAP UAS-luciferase luminescence. inhibition, % at 9.12 µM; in the data active means inhibition above about 32%
GPR151 ag = activators of human GPR151, primary screen, cell-based, PathHunter beta-arrestin, luminescence; 650,000 tested, 1% active; G-protein coupled receptor 151 (Homo sapiens), Q8TDV0; PathHunter beta-arrestin GPR151 cells; AID 1508602, 2020; activation, % at 11.2 µM; in the data active means activation above about 4.9%
Target sequence (Q8TDV0 whole entry, looked up): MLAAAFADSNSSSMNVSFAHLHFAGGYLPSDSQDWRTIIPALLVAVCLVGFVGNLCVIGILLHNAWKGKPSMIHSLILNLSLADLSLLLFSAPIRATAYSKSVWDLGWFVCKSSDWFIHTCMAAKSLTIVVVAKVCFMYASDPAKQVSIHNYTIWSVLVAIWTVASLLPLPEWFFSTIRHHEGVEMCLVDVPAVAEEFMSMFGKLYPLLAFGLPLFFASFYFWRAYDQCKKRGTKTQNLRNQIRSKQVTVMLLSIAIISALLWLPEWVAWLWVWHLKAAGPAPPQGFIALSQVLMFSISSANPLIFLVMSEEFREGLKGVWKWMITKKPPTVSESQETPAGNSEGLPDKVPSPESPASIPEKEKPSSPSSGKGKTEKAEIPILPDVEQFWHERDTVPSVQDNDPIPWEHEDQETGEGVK
GPR151 conf act = GPR151 activators, triplicate retest, confirmation, cell-based, PathHunter beta-arrestin, luminescence | shares compounds with GPR151 ag | GPR151 PathHunter beta-arrestin cells, 90 min; % of EA-reagent control over plate median | activation, % at 11.2 µM | 6,700 tested, under 10 active | AID 1508609, 2020;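 active means mean percent activation across replicates above the confirmation screen cutoff of 4.91%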
GPR119 counter = GPR119 activators in beta-arrestin cells, counter-screen for GPR151 activator project, cell-based, PathHunter beta-arrestin, luminescence, triplicate; AID 1508611, 2020; shares compounds with GPR151 ag; 90 min; 0 = compound-well median, 100 = enzyme-acceptor control; 6,700 tested, 0.3% active; activation, % at 11.2 µM;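 active means mean percent activation in the counterscreen above 29.09%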;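 further: counterscreen on off-target GPR119 to flag nonselective hits from the GPR151 activator screen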
Hits are given with their value; – = inactive; · = not tested or not shown. A selection: hits, their analogues and other compounds. The true share with any hit is near 3.4%.

SMILES	MITF primary	FBW7 act	TEAD-YAP inh	GPR151 ag	GPR151 conf act	GPR119 counter
O=C(N/N=C/c1cccc2ccccc12)c1ccccc1[N+](=O)[O-]	–	–	–	10.8	–	–
CCOc1cc(/C=C2/NC(=O)NC2=O)cc(Br)c1OCC(=O)O	–	–	–	–	·	·
COc1ccc(S(=O)(=O)N2CCN(c3ccccc3OC)CC2)cc1Cl	–	–	–	–	·	·
CCOC(=O)c1c(NC(=O)CSc2nnc(-c3ccco3)o2)sc(C)c1C	–	–	–	5.1	–	–
CN(C)c1ccc(-c2nccnc2NS(=O)(=O)c2ccc(Cl)cc2)cc1	–	–	–	–	·	·
O=C(Oc1ccc([N+](=O)[O-])cc1)c1ccc(N2C(=O)C3C4CCC(C4)C3C2=O)cc1 (centres undefined)	–	–	–	7.5	–	–
CCN1C(=O)Cc2cc(NC(=O)c3ccc(C(C)(C)C)cc3)ccc21	–	–	–	5.2	–	–
CCn1c(-c2ccc(Cl)cc2)csc1=Nc1ccccc1	–	–	–	–	·	·
Cc1ccc(C)c(-n2c(CNC(=O)c3ccco3)nnc2SCC(=O)Nc2nc3ccccc3s2)c1	–	–	–	–	·	·
O=C(CC1C(=O)NCCN1Cc1ccc(F)c(F)c1)NCCN1CCOCC1 (centres undefined)	–	–	–	–	·	·
O=C(NCc1ccc(Cl)cc1)c1cc2nc3c(c(C(F)(F)F)n2n1)CCc1ccccc1-3	–	–	–	–	·	·
CCOc1ccc2nc(N=C(NC(C)=O)NC(C)=O)nc(C)c2c1	–	–	–	–	·	·
CCc1ccccc1-n1c(C)c(C)n2c3c(=O)n(CC)c(=O)n(C)c3nc12	–	–	–	5.1	–	–
CCOC(=O)C1=C(CN2CCCc3ccccc32)NC(=O)NC1c1ccccc1 (centres undefined)	–	–	–	–	·	·
COC(=O)c1ccccc1N1C(=O)c2ccc([N+](=O)[O-])cc2C1=O	–	–	–	–	·	·
COc1ccc(S(=O)(=O)N2CCN(c3ccccc3F)CC2)cc1Cl	–	–	–	11.7	–	–
O=C(c1ccccc1[N+](=O)[O-])N(Cc1ccc(Cl)cc1)C1CCS(=O)(=O)C1 (centres undefined)	–	–	–	5.0	–	–
CC(C)n1cnc2c(NCc3cccc(C(F)(F)F)c3)nc(Nc3ccncc3)nc21	–	–	–	5.9	–	–
Cc1nn(C)c(C)c1-c1nc(NCCCN2CCCC2=O)c2ncn(Cc3ccc(C(F)(F)F)cc3)c2n1	–	–	–	–	·	·
COc1ccc(N2CCN(C(=O)CN(c3cccc(C)c3C)S(C)(=O)=O)CC2)cc1	–	–	–	–	·	·
COc1ccc(CCNc2cc(C)nc(NC3CCC(O)CC3)n2)cc1 (centres undefined)	–	–	–	6.8	–	–
CN1/C(=C/C(=O)C2CCC2)Sc2ccccc21	–	–	–	–	·	·
CCOc1cccc(OCCCNC(C)CC)c1 (centres undefined)	–	–	–	–	·	·
Fc1ccc(-c2cc(NC3CC3)nc(-c3ccncc3)n2)cc1	–	–	–	–	·	·
O=C(NCCc1ccccc1)C(F)(F)C(F)F	–	–	–	19.0	–	–
SMILES	MITF primary	FBW7 act	TEAD-YAP inh	GPR151 ag	GPR151 conf act	GPR119 counter
CCOc1cc(C(=O)O)cc(I)c1OCc1ccccc1	–	–	–	9.2	–	–
CC(=O)Nc1ccc(-c2cnc3cccc(-c4ccncc4)c3c2)cc1	–	–	–	5.0	–	–
Cc1ccc(C)c(CSc2nc3nc(C)c(Cc4c(F)cccc4Cl)c(C)n3n2)c1	–	–	–	6.3	–	–
CCOC(=O)C1=C(C)NC2=C(C(=O)CC(C)(C)C2)C1c1cccc(OC)c1OC (centres undefined)	–	–	–	–	·	·
CC(=O)c1cccc(NC(=O)CSc2nnc(-c3cc4ccccc4cc3O)n2C)c1	–	–	–	5.0	–	–
CC1=C(C(=O)Nc2ccccc2)C(c2ccccc2Cl)n2nnnc2N1 (centres undefined)	–	–	–	–	·	·
O=C1CCCN1CCn1cnc2c(Nc3ccc(N4CCOCC4)cc3)nc(N3CCc4ccccc4C3)nc21	–	–	–	13	–	–
CCNc1nc(NCC)n2c(SCC(=O)Nc3ccccc3C)nnc2n1	–	–	–	6.8	–	–
COc1ccc([N+](=O)[O-])cc1/C=C1/Sc2ccccc2C1=O	–	–	–	–	·	·

Source: PubChem
